# Pf Dd2 inh: qHTS Primary assay for Inhibitors of Plasmodium falciparum Dd2 growth in vitro; P. falciparum Dd2 growth, SYBR Green, 72 h; Potency, µM (doses to about 28.9 µM), for the others: at the top dose activity, negative = inhibition, hits mostly inhibitors; actives 4.3% (n = 120,000); active = well fitted inhibition curve with a large enough effect;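 also: plate controls were DMSO vehicle for no effect and reference drug for full effect; nearly all actives have a fitted effect of over 65% in size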
#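 Readout: SYBR Green fluorescence, 485 nm excitation, 535 nm emission, after ~16 h lysis at 37C. Before that, Dd2-infected red cells (2.5% hematocrit) grew 72 h with compound, 29 uM top final concentration.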
# * marks the source's active call; other numbers are inactive results; i = inactive; [ ] = dose if it differs, or a comment. This is one part of a sample in which hits are shown more often than they occur. Potency is read from the fitted curve at half-maximal effect.
SMILES,Pf Dd2 inh
Cn1cccc1C(=O)N[C@H]1CCN2C(=O)N(c3cccc(F)c3)C(=O)[C@@H]2C1,-11%[44.1 µM]
CC(=O)N1CCC(N2C[C@H](O)C[C@H]2c2nc(-c3cccc(C)c3)no2)CC1,i
O=C(c1cnccn1)N1CCC2(CN[S+](=O)([O-])c3cnccc3O2)C1 (stereo not drawn),48%
COc1ccc(Cl)cc1S(=O)(=O)N1CCC(OC2CCN(C)CC2)CC1,3.2µM*
COc1ccccc1-c1ncc2c(n1)OCCN(c1cccc(C(F)(F)F)c1)C2=O,i
CCOc1ccccc1NC(=O)Cn1c(=O)n(Cc2ccco2)c(=O)c2cccnc21,11µM*
Cc1cc2cc(C(=O)N(C)Cc3ccc4nsnc4c3)ccc2o1,-7%
COc1ccc(-c2nc(C)nc3c2CCN(Cc2cccn2C)CC3)cc1,i
CC(C)(C)c1cc(CC2(NCc3ccc(Cl)cc3)COC2)no1,-11%[44.1 µM]
CCCS(=O)(=O)N[C@H]1C[C@@H](c2nc(-c3ccc4c(c3)OCO4)no2)N(C)C1,i
CCOc1ccc(NC(=O)N2CC(c3nnc(-c4ccncc4)o3)C3(CCOCC3)C2)cc1 (stereo not drawn),-11%
FC(F)(F)c1cccc(Nc2ncc(-c3cccnc3)c3c2OCC3)c1,8.9µM*
COc1ccc(OCc2nc3c(n2Cc2ccccc2)C(=O)N(CC2CC2)CCN3)cc1OC,-12%
COc1ccccc1-n1cc(C(=O)NC2CCCN(C3CCCCCC3)C2)cn1 (stereo not drawn),-17%
CS(=O)(=O)N1CCCN(C(=O)CCc2c[nH]c3ccccc23)CCNC(=O)CC1c1ccccc1 (stereo not drawn),i
Cc1ccc(Cn2cc(C(=O)c3ccc4c(c3)OCO4)c(=O)c3cc(C)ccc32)cc1,10µM*
COCCC1(CO)CCCN(C(=O)CCc2c(C)noc2C)C1 (stereo not drawn),-5%
Cc1cccc(C)c1-c1nc(C(=O)NCc2ccsc2)n2ccccc12,8.9µM*
O=C([C@@H]1C[C@H](Oc2cccnc2)CN1C(=O)Nc1ccccc1F)N1CCCC1,-13%
COCCn1c(=N)c(C(=O)NC2CCCC2)cc2c(=O)n3cc(C)ccc3nc21,3%
CC(C)c1ccc(NC(=O)c2cnn3c(C(F)F)cc(-c4ccccc4)nc23)cc1,5µM*
Cc1nc2cc(S(=O)(=O)N3CCOCC3)ccc2n1CCNC(=O)C1(C)CC1,2%
CC(C(=O)NCc1cc(F)ccc1F)C1CCOCC1 (stereo not drawn),1%
Cc1noc(-c2nc(-c3ccc(Cl)cc3)no2)n1,-17%
CN1CCc2c([nH]c3ccccc23)C12CCN(C(=O)Cc1cccnc1)CC2,-27%
SMILES,Pf Dd2 inh
CC(C(N)=O)N1CCC(n2nccc2NC(=O)c2ccc3c(c2)OCO3)CC1 (stereo not drawn),4%
COc1ccc(-n2ncc3c(N4CCN(c5cccc(C)c5)C(C)C4)ncnc32)cc1 (stereo not drawn),5.6µM*
COCCNC(=O)c1ccc2c(c1)N(Cc1cccc(Cl)c1)C(=O)c1ccccc1S2=O (stereo not drawn),22%
COCCC(=O)N1CCC2(CCN(Cc3cccc(C)c3)CC2)C(CO)C1 (stereo not drawn),-9%
O=C(NCc1ccco1)N1CCOc2ccc(CN3CCc4ccccc4C3)cc2C1,-18%
COc1ccc(-c2nc(C)nc3c2CCN(CC2CCCCC2)CC3)cc1,i
Cc1cc2c(cc1C)NC(CC(=O)Nc1ccccc1)C(=O)N2 (stereo not drawn),i
COc1ccc(C(=O)N2CC[C@@](O)(C3CCOCC3)[C@H](C)C2)o1,5%
O=C(C1CC1)N1CC(Oc2ccccc2-c2nc(-c3cnccn3)no2)C1,7.9µM*
Cc1ccc(S(=O)(=O)c2nnn3c2nc(N2CCCC2)c2sccc23)cc1C,-5%
COc1ccc(C(=O)N2C[C@@H]3C[C@H](C2)c2ccc(NS(=O)(=O)c4ccc(NC(C)=O)cc4)c(=O)n2C3)cc1,-16%
Cc1ccc(CN2CCN(C(=O)C3Cn4cccc4C(=O)N3Cc3cccnc3)CC2)cc1 (stereo not drawn),13µM*
COc1ccc2c(CNCCc3cccs3)c(C(=O)O)n(Cc3cccc(F)c3)c2c1,i
CC(C)NC(=O)C[C@@H]1c2nc(NC(=O)C3CCCCC3)sc2C[C@@H]2[C@](C)(CO)[C@H](O)CC[C@]21C,10µM*
O=C1CC(c2noc(-c3ccc4c(c3)OCO4)n2)CN1c1ccc(Cl)cc1 (stereo not drawn),4%
COc1ccccc1-n1cc(CNC(=O)C(N)c2c(C)n[nH]c2C)cn1 (stereo not drawn),1%
CCNC(=O)N1CC(Oc2ccccc2-c2nc(-c3cnccn3)no2)C1,-26%
Cc1cccc(CN2CCCC(O)(CNCc3cccc(F)c3)C2=O)c1 (stereo not drawn),-6%
Cc1nnc(-c2cc(-c3cnn(C)c3)ccn2)n1Cc1ccccc1,i
CC(C)Oc1cccc(-c2nc(C(=O)NCc3ccccc3)cs2)c1,-20%
